The values below come from PubChem BioAssay (NCATS).

Molecules are shown by their SMILES. Active and inactive are the calls of the source. Calls come from the whole dose curve; as a rule, active = well fitted curve in the direction sought with a large enough effect; inactive = no such curve, though single readings can be large or run the other way.

Sequence of Alpha-galactosidase (Coffea arabica) (Q42656 whole entry, looked up): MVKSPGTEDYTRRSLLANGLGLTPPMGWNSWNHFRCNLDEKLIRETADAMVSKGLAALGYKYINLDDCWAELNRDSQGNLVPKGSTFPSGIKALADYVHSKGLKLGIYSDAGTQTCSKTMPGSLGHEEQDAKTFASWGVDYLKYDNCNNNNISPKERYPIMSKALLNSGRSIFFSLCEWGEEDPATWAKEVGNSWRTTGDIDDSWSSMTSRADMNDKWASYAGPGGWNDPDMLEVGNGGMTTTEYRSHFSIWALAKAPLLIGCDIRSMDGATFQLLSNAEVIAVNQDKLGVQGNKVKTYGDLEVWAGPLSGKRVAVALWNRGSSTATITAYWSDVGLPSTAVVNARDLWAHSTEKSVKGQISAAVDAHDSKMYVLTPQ

The assay deals with Alpha-galactosidase (Coffea arabica) (UniProt Q42656). The assay can be described thus: Counterscreen for Glucocerebrosidase Inhibitors: qHTS Assay for Coffee Bean alpha-Galactosidase at pH 5.9 (AID 998).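 Note: plate controls were uninhibited enzyme for no effect and no-enzyme basal signal for full effect.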 Conditions: coffee bean alpha-galactosidase enzyme assay; series mostly up to 76.9 µM; activity, negative = inhibition: at the top concentration. The text has this:
NIH Chemical Genomics Center [NCGC]
NIH Molecular Libraries Screening Centers Network [MLSCN]
PI Name: Zheng, Wei [NIH]
Alpha-galactosidase is a homodimeric glycoprotein that hydrolyzes the terminal alpha-galactosyl moieties from glycolipids and glycoproteins. Deficiency of this enzyme results in Fabry Disease with progressive accumulation of globotriaosylceramide and other glycosphingolipids in vascular endothelial cells that causes renal failure, myocardial infarction and stroke, and premature death in patients. It has reported that the improper folding and trafficking of alpha-galactosidase resulted from the genetic mutations may account for a significant numbers of Fabry patients. […] We optimized this coffee bean alpha-galactosidase assay in 1536-well plate format as a counter-screen assay for identifying the selective small molecule inhibitors of other lysosomal enzymes.
NCGC Assay Protocol Summary:
This is a fluorogenic enzyme assay with 4-Methylumbelliferyl alpha-D-galactopyranoside as the substrate and green coffee bean […] (from Sigma-Aldrich) as the enzyme preparation. Upon the hydrolysis of this fluorogenic substrate, the resulting product, […]. 4-Methyllumbelliferone, can be excited at 365 nm and emits at 440 nm which can be detected by a standard fluorescence plate reader. Data were normalized to the controls for basal activity (without enzyme) and 100% activity (with enzyme). In the AC50 values were determined from concentration-response data modeled with the standard Hill equation.
Assay buffer: 50 mM citric acid, 0.005% Tween-20, pH 5.9. (pH 5.9 is an optimal condition for this enzyme assay.)
1536-well assay protocol for the coffee bean alpha-galactosidase:
(1) Add 2 ul/well of enzyme (2 nM final)
(2) Add 23 nL compounds in DMSO solution. The final titration was 0.7 nM to 77 uM.
(3) Add 1 ul of substrate (80 uM final)
(4) Incubate at room temperature for 20 min.
(5) Add 2 ul stop solution (1M NaOH and 1M Glycine mixture, pH 10)
(6) Detect the assay plate in a ViewLux plate reader (PerkinElmer) with Ex=365 nm and Em=440nm.
Keywords: Alpha-galactosidase, Fabry Disease, pharmacological chaperone, chaperone therapy, high throughput screening, alpha-galactosidase inhibitor, MLSMR, MLSCN, NIH Roadmap, qHTS and NCGC
For orientation: Counterscreens check selectivity or assay interference.
Turning to `N[C@H](Cn1ccc(=O)[nH]c1=O)C(=O)O`, the “activity, negative = inhibition” value is 2.85% (inactive).
The same measure, in the same setting: next, `C[C@]12CC[C@H](O)C[C@@H]1CC[C@H]1[C@H]2CC[C@]2(C)[C@H](C(=O)CO)CC[C@@H]12`: -0.31% (inactive).
The same measure, in the same setting: the value for `NC(=O)CN1C[C@@H](O)CC1=O` was 3.37% (inactive).
On to `C[N+]1(C)C2CC(OC(=O)C(CO)c3ccccc3)CC1[C@@H]1O[C@H]21` (some centres undefined), for which the outcome was inactive.
As to `C[C@@]12CC[C@H]3[C@@H](CC[C@@H]4C[C@H](O)CC[C@]43C)[C@H]1CC[C@H]2O`, the “activity, negative = inhibition” value is -1.26% (inactive).
On the same count and under the same terms, the value for `COC(=O)[C@H](N)CCCN=C(N)N[N+](=O)[O-]` was 2.65% (inactive).
On the same count and under the same terms, next, `COc1cc([C@@H](O)CN)ccc1O`: 1.61% (inactive).
The same measure, in the same setting: next, `Oc1ccc2c3c1O[C@@H]1c4[nH]c5c(c4C[C@@]4(O)[C@@H](C2)N(CC2CC2)CC[C@]314)C[C@]1(O)[C@@H]2Cc3ccc(O)c4c3[C@@]1(CCN2CC1CC1)[C@H]5O4`: -5.21% (inactive).
As to `C[Se]C[C@@H](N)C(=O)O`, the “activity, negative = inhibition” value is -2.12% (inactive).
The same measure, in the same setting: the value for `CN1C[C@@H](CS(=O)(=O)N(C)C)C[C@H]2c3cccc4c3c(cn4C)C[C@@H]21` was -0.0925% (inactive).
The same measure, in the same setting: next, `O=C(O)[C@H]1CCN1`: -1.43% (inactive).
Regarding `COc1cc(C[C@H](C)N)c(OC)cc1I`, the call was inactive.
Consider `CCNC(=O)[C@@H]1O[C@@H](n2cnc3c(N)ncnc32)[C@@H](O)[C@H]1O`, for which the “activity, negative = inhibition” value was 0.91% (inactive).
On the same count and under the same terms, the value for `CC(C)C[C@H](NP(=O)(O)O[C@@H]1O[C@@H](C)[C@@H](O)[C@@H](O)[C@H]1O)C(=O)N[C@@H](Cc1c[nH]c2ccccc12)C(=O)O` was -0.0248% (inactive); that for `CC(=O)OCC1=C(C(=O)[O-])N2C(=O)[C@@H](NC(=O)CCC[C@@H](N)C(=O)[O-])[C@@H]2SC1.[Zn+2]` was 0.493% (inactive).
On the same count and under the same terms, next, `C[C@@H]1O[C@H]1P(=O)(O)O`: 3.93% (inactive).
Still for that read-out and setting: the value for `C[N+]1(C)CCc2cc3c(cc2[C@@H]1[C@@H]1OC(=O)c2c1ccc1c2OCO1)OCO3` was -2.04% (inactive); that for `C[C@@]12CC[C@H]3[C@@H](CCC4=C(O)C(=O)CC[C@]43C)[C@H]1CCC2=O` was 2.3% (inactive); that for `C[C@]12CC[C@H](O)CC1=CC[C@@H]1[C@H]2CC[C@]2(C)C(=O)CC[C@H]12` was 4.14% (inactive).
With `CCN(CC)c1ncnc2c1ncn2[C@@H]1O[C@@H](COP(=O)(O)OP(=O)(O)C(Br)(Br)P(=O)(O)O)[C@H](O)[C@@H]1O`, the “activity, negative = inhibition” value was 3.14% (inactive).
On the same count and under the same terms, the value for `C#CCN[C@@H](C)Cc1ccccc1` was -0.251% (inactive).
Same read-out and setting: the value for `CO[C@@H]1CC=C2CCN3CCC4=C(CC(=O)OC4)[C@]23C1` was 4.29% (inactive); that for `CCCN1CC[C@@H]2c3cc(O)ccc3CC[C@H]21` was 0.0396% (inactive); that for `C[C@@]12CC[C@H]3[C@@H](CC=C4C[C@H](OS(=O)(=O)O)CC[C@]43C)[C@H]1CCC2=O` was -1.83% (inactive).
Still for that read-out and setting: the value for `C[C@@H](Cc1ccc(O)cc1)NC[C@@H](O)c1cc(O)cc(O)c1` was 3.41% (inactive).
For `N[C@H](Cc1ccc(N(CCCl)CCCl)cc1)C(=O)O`, the “activity, negative = inhibition” value was -2.35% (inactive).
On the same count and under the same terms, the value for `CC(=O)[C@@H]1CC[C@H]2[C@H]3CC[C@H]4C[C@@H](O)CC[C@]4(C)[C@@H]3CC[C@]12C` was -3.44% (inactive); that for `O=C(O)[C@H]1[C@H](C(=O)O)[C@H]2CC[C@@H]1O2` was 0.133% (inactive); that for `C=CCN1CC[C@]23c4c5ccc(O)c4O[C@@H]2/C(=N/NC(=O)c2ccccc2)CC[C@@]3(O)[C@H]1C5` was -1.85% (inactive).
Turning to `CC(C)N[C@@H](C)Cc1ccc(I)cc1`, the “activity, negative = inhibition” value is 0.356% (inactive).
Still for that read-out and setting: the value for `COc1ccc2c(c1)[C@]13CCCC[C@@H]1[C@H](C2)NCC3` was -0.639% (inactive); that for `NC[C@H](O)c1cc(O)c(O)cc1F` was 0.552% (inactive); that for `C[C@@H]1Cc2cc3c(cc2C(c2ccc(N)cc2)=NN1)OCO3` was -2.78% (inactive).
Same read-out and setting: the value for `CCn1cnc2c(Nc3cccc(Cl)c3)nc(N[C@@H]3CCCC[C@H]3N)nc21` was -3.47% (inactive).
Same read-out and setting: next, `Nc1ncnc2c1ncn2[C@@H]1O[C@@H](COP(=O)(O)CP(=O)(O)OP(=O)(O)O)[C@H](O)[C@@H]1O`: 2.37% (inactive); `COc1ccc2c(c1O)-c1cccc3c1[C@H](C2)N(C)CC3`: -1.25% (inactive).
`N[C@H](CCl)C(=O)O`: the “activity, negative = inhibition” value is 1.48% (inactive).
Consider `CC(=O)c1c(O)c(C)c(O)c(Cc2c(O)c3c(c(C(=O)/C=C\c4ccccc4)c2O)OC(C)(C)C=C3)c1O`, for which the “activity, negative = inhibition” value was -2.23% (inactive).
`COc1ccc2c3c1O[C@@H]1C(=O)CC[C@@]4(O)[C@@H](C2)N(CC2CC2)CC[C@]314`: the “activity, negative = inhibition” value is -3.24% (inactive).
